22 sequences from the supplement of paper PMC6555819 can be followed below.

The test system of the test is RARb homodimer (NR concentration 270 nM). Description: PBM binding z-score (relative to random genomic background probes); higher = stronger binding; sequences stand for … in GC…GCGATTGACAGCGTAGAATGAAGG
In short, it runs like this:
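On custom Agilent 4×180K arrays, double-stranded probes with 34-nt variable regions carried direct-repeat seeds, single-nucleotide variants, half-site ablations or random human genomic background. Ligand-free nuclear receptor dimers were applied for 1 h, and binding was read with antibodies against each partner (one per run). Binding z-scores come from regression-normalized fluorescence, with the random background probes as reference.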
Sequence CCGAGTAGGTTATGGGGCATCCAGGCAACGGTGA gave a PBM binding z-score of 0.911.

In turn, GGAAAGAGGGCAAAGTTGATAGCATCTGTCGACG displayed a PBM binding z-score of 1.93.

As to CAGCCTAGGTCAAGGCCAGTATAGGAGGAACGTT, the PBM binding z-score was 3.01.

On to AGTATTAGTTGAGACGAGGGCAACCGATAGGTTG, for which the PBM binding z-score was found to be 1.37.

With TCTCGGAGGACACGAAAGATCAGAGCTCGACATC, the PBM binding z-score was determined as 0.303.

With ATAAGTAGGTTAAGGGTCATTCAGGTTGGTTCGC, the PBM binding z-score is 4.19.

For the sequence CCTAGTTGGTTAGGAGGTCACACACCGGATATGA, the PBM binding z-score came out at 3.78.

For the sequence CGTCAAAGTTCAACTAAGGTAACGGAAAGCACGC, the PBM binding z-score turned out to be 4.39.

In turn, ATCTCTAGGTAACAGTTCAGTGAATCCCGAGGAT gave a PBM binding z-score of 0.815.

Regarding TAGCCTAGGTCAGATCGGGCCACTATACGCTATA, the PBM binding z-score was 2.48.

In the case of CGTCAAAGTTAAACTAAGGTAACGTAAAGCACGC, the PBM binding z-score came out at 0.585.

With ACTTACGGGTCAACGAGGTTTTAGCACGCGTATA, the PBM binding z-score is 3.37.

CCTGCTAGGTCAATGGTTAGCTAAAGCAGCTCGC showed a PBM binding z-score of 2.6.

Sequence CGTCAAAGTTCATCTAAGGTAACGTAAAGCACGC displayed a PBM binding z-score of 4.35.

In turn, TCTTGTAGATCAAAGGTTAAGTAAGCCGAAGCCT had a PBM binding z-score of 1.76.

In the case of CCGACTGGGGCAGAAAGGGTACCATACCATCCGG, the PBM binding z-score is 0.624.

The sequence GCTGCTAGGTCAACTGATGGTCAGGTAAAGCTCG yielded a PBM binding z-score of 3.83.

As for TCAGACAGGTGCAGGTAACTCAGGTACGCAGTCG, the PBM binding z-score was -0.182.

Regarding TAGCCTAGGTCATGCGGGCCGGTATAGTGTCGGC, the PBM binding z-score worked out at 2.61.

Consider TTTTGTAGATCAATAGAGGTTAAGAAAGTGCGCT, for which the PBM binding z-score is 1.27.

In the case of TAGCCTAGGTCATTGGTCCAGTATAGTACGCATC, the PBM binding z-score worked out at 2.86.

Regarding TCATATAGGTAAATGCAAGGTGAAAGTCCGATCT, the PBM binding z-score came out at 1.3.
